Source: PubChem BioAssay (NCATS)
Inconclusive results are not listed. Entries that show only a call come without a potency. The source made the active and inactive calls. Calls come from the whole dose curve; as a rule, active = well fitted curve in the direction sought with a large enough effect; inconclusive = small, poorly fitted or top-dose-only effect, or another doubt; inactive = no such curve, though single readings can be large; an effect the other way counts as inactive or inconclusive.

How the values were obtained:
[1] = BET inhibitor-based combinations targeting novel dependencies in MECOM-rearranged (r) AML: MV-4-11 cell line (AID 2202233); note: potency is the fitted concentration of half-maximal effect; nearly all actives have a fitted effect of over 45% in size
Procedure, shortened: (§1)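 Seeding density was 500 cells/well, and drug exposure lasted 48 hr under standard culture conditions. Read-out used CellTiter-Glo reagent with a 15 min room-temperature incubation before luminescence measurement; AUC and Z-AUC summarize the normalized responses.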

[2] = BET inhibitor-based combinations targeting novel dependencies in MECOM-rearranged (r) AML: AML-194 cell line (AID 2202237; note: nearly all actives have a fitted effect of over 40% in size; note: potency is the fitted concentration of half-maximal effect)
Procedure, shortened: (§2)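 Readout: CellTiter-Glo luminescence. Exposure: 48 h, 11 concentrations, 500 cells/well. Metric: AUC and within-line Z-AUC after DMSO/empty-well normalization.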

[3] = BET inhibitor-based combinations targeting novel dependencies in MECOM-rearranged (r) AML: UCSD-AML1 cell line (AID 2202235); note: series mostly up to about 46 µM; nearly all actives have a fitted effect of over 40% in size
Procedure, shortened: as §1

[4] = BET inhibitor-based combinations targeting novel dependencies in MECOM-rearranged (r) AML: AML-191 cell line (AID 2202236; note: nearly all actives have a fitted effect of over 35% in size)
Procedure, shortened: as §2

[5] = BET inhibitor-based combinations targeting novel dependencies in MECOM-rearranged (r) AML: HNT-34 cell line (AID 2202234); note: potency is the fitted concentration of half-maximal effect; nearly all actives have a fitted effect of over 35% in size
Procedure, shortened: as §1

Question: For `Cc1nc(C)c(CN2CCN(C(c3ccc(F)cc3)c3ccc(F)cc3)CC2)nc1C`, which Potency [1] is on record?
Answer: 18.6 µM (active)

Question: What about the Potency [2] of the same molecule?
Answer: 20.9 µM (active)

Question: What does the source list for `Nc1nc(OC(c2ccc(-c3cccc(F)c3)cc2)C(F)(F)F)cc(-c2ccc(C[C@H](N)C(=O)O)cc2)n1` (some centres not stated)?
Answer: Potency [3]: inactive; Potency [4]: inactive; Potency [2]: inactive

Question: What does the source list for `O=C(Nc1cnccc1Cl)N1CCN(Cc2ccc3c(c2)OC(F)(F)O3)CC1`?
Answer: Potency [3]: inactive; Potency [2]: inactive

Question: With `COc1ccc(CC2c3cc(OC)c(OC)cc3CC[N+]2(C)CCC(=O)OCCCCCOC(=O)CC[N+]2(C)CCc3cc(OC)c(OC)cc3C2Cc2ccc(OC)c(OC)c2)cc1OC` (configuration not stated) as the molecule, how does the Potency [1] read?
Answer: 18.6 µM (active)

Question: What about the Potency [3] of the same molecule?
Answer: inactive

Question: What about the Potency [2] of the same molecule?
Answer: inactive

Question: For `O=C(/C=C/c1ccc(Cl)cc1)N1CCC2(CC1)CN(Cc1ccc(Cl)c(Cl)c1)C(=O)O2`, which Potency [5] is on record?
Answer: 26.3 µM (active)

Question: And the Potency [2]?
Answer: inactive
